The campaign covered roughly 5,500 compounds. About 2,000 (36%) were called active. Roughly 18% stayed inconclusive and do not appear here. Rule as the data show it: active = normalized growth mostly below about 0.91 (no sharp cut-off); inconclusive = no clear call, values can overlap the other calls; inactive = mostly above about 0.92. This is one part of the list.
Assay: chemical genetic growth profiling, strain panel (AID 1159580);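 also: tested at 20 µM; growth read once vehicle control cultures reached saturation at 30 °C; 1 = growth at the plate median or of vehicle wells; lower values mean less growth of the strain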
Details: growth OD

Measured: normalized growth

CC(=O)NC1SCCC1=O (stereo not drawn)
inactive: S. cerevisiae deletion strains, locus YAL021C, strain ccr4, stronger effect = lower value 1.01 | S. cerevisiae deletion strains, locus YAL026C, strain drs2, stronger effect = lower value 0.983 | S. cerevisiae deletion strains, locus YAL030W, strain snc1, stronger effect = lower value 0.975 | S. cerevisiae deletion strains, locus YBL061C, strain skt5, stronger effect = lower value 0.985 | S. cerevisiae deletion strains, locus YBR009C, strain hhf1, stronger effect = lower value 0.971 | S. cerevisiae deletion strains, locus YBR021W, strain FUR4, stronger effect = lower value 1.02 | S. cerevisiae deletion strains, locus YBR023C, strain chs3, stronger effect = lower value 0.977 | S. cerevisiae deletion strains, locus YBR171W, strain sec66, stronger effect = lower value 0.998 | S. cerevisiae deletion strains, locus YBR229C, strain ROT2, stronger effect = lower value 1.01 | S. cerevisiae deletion strains, locus YBR231C, strain swc5, stronger effect = lower value 0.996 | S. cerevisiae deletion strains, locus YBR279W, strain paf1, stronger effect = lower value 0.99 | S. cerevisiae deletion strains, locus YCL011C, strain gbp2, stronger effect = lower value 0.974 | S. cerevisiae deletion strains, locus YCL016C, strain dcc1, stronger effect = lower value 0.99 | S. cerevisiae deletion strains, locus YCL029C, strain bik1, stronger effect = lower value 1.02 | S. cerevisiae deletion strains, locus YCL061C, strain MRC1, stronger effect = lower value 1 | S. cerevisiae deletion strains, locus YCL069W, strain vba3, stronger effect = lower value 0.981 | S. cerevisiae deletion strains, locus YCR088W, strain abp1, stronger effect = lower value 0.984 | S. cerevisiae deletion strains, locus YDL005C, strain med2, stronger effect = lower value 1.01 | S. cerevisiae deletion strains, locus YDL035C, strain GPR1, stronger effect = lower value 1.03 | S. cerevisiae deletion strains, locus YDL040C, strain nat1, stronger effect = lower value 0.992 | S. cerevisiae deletion strains, locus YDL074C, strain BRE1, stronger effect = lower value 0.994 | S. cerevisiae deletion strains, locus YDL101C, strain DUN1, stronger effect = lower value 1.01 | S. cerevisiae deletion strains, locus YDL134C, strain PPH21, stronger effect = lower value 1.03 | S. cerevisiae deletion strains, locus YDL185W, strain tfp1, stronger effect = lower value 1.01 | S. cerevisiae deletion strains, locus YDL192W, strain arf1, stronger effect = lower value 1.01 | S. cerevisiae deletion strains, locus YDR001C, strain nth1, stronger effect = lower value 0.986 | S. cerevisiae deletion strains, locus YDR069C, strain doa4, stronger effect = lower value 0.977 | S. cerevisiae deletion strains, locus YDR101C, strain arx1, stronger effect = lower value 0.982 | S. cerevisiae deletion strains, locus YDR137W, strain rgp1, stronger effect = lower value 1.01 | S. cerevisiae deletion strains, locus YDR159W, strain sac3, stronger effect = lower value 0.945 | S. cerevisiae deletion strains, locus YDR162C, strain NBP2, stronger effect = lower value 1.02 | S. cerevisiae deletion strains, locus YDR195W, strain ref2 0.97 | S. cerevisiae deletion strains, locus YDR297W, strain sur2, stronger effect = lower value 0.985 | S. cerevisiae deletion strains, locus YDR318W, strain mcm21, stronger effect = lower value 1.02 | S. cerevisiae deletion strains, locus YDR334W, strain swr1, stronger effect = lower value 0.982 | S. cerevisiae deletion strains, locus YDR335W, strain msn5, stronger effect = lower value 0.99 | S. cerevisiae deletion strains, locus YDR388W, stronger effect = lower value 1.02 | S. cerevisiae deletion strains, locus YDR392W, strain spt3, stronger effect = lower value 0.889 | S. cerevisiae deletion strains, locus YDR502C, strain sam2, stronger effect = lower value 0.999 | S. cerevisiae deletion strains, locus YEL003W, strain gim4, stronger effect = lower value 0.976 | S. cerevisiae deletion strains, locus YEL037C, strain rad23, stronger effect = lower value 0.975 | S. cerevisiae deletion strains, locus YEL061C, strain CIN8 (second series), stronger effect = lower value 0.981 | S. cerevisiae deletion strains, locus YEL061C, strain CIN8, stronger effect = lower value 1 | S. cerevisiae deletion strains, locus YER015W, strain faa2, stronger effect = lower value 1.01 | S. cerevisiae deletion strains, locus YER016W, strain bim1, stronger effect = lower value 0.982 | S. cerevisiae deletion strains, locus YER110C, stronger effect = lower value 1.02 | S. cerevisiae deletion strains, locus YER111C, strain swi4, stronger effect = lower value 0.977 | S. cerevisiae deletion strains, locus YER155C, strain BEM2 (second series), stronger effect = lower value 0.958 | S. cerevisiae deletion strains, locus YER155C, strain BEM2, stronger effect = lower value 1.01 | S. cerevisiae deletion strains, locus YER167W, strain BCK2, stronger effect = lower value 1.02 | S. cerevisiae deletion strains, locus YFR010W, strain ubp6, stronger effect = lower value 0.983 | S. cerevisiae deletion strains, locus YGL078C, strain dbp3, stronger effect = lower value 1 | S. cerevisiae deletion strains, locus YGL086W, strain mad1, stronger effect = lower value 0.999 | S. cerevisiae deletion strains, locus YGL167C, strain pmr1, stronger effect = lower value 0.977 | S. cerevisiae deletion strains, locus YGL173C, strain kem1, stronger effect = lower value 0.974 | S. cerevisiae deletion strains, locus YGL227W, strain vid30, stronger effect = lower value 0.986 | S. cerevisiae deletion strains, locus YGL240W, strain doc1, stronger effect = lower value 0.988 | S. cerevisiae deletion strains, locus YGL248W, strain PDE1, stronger effect = lower value 0.999 | S. cerevisiae deletion strains, locus YGL253W, strain hxk2, stronger effect = lower value 0.989 | S. cerevisiae deletion strains, locus YGR135W, strain pre9, stronger effect = lower value 1.05 | S. cerevisiae deletion strains, locus YGR252W, strain gcn5, stronger effect = lower value 1 | S. cerevisiae deletion strains, locus YHR013C, strain ard1, stronger effect = lower value 0.943 | S. cerevisiae deletion strains, locus YHR027C, strain rpn1, stronger effect = lower value 1 | S. cerevisiae deletion strains, locus YHR030C, strain SLT2, stronger effect = lower value 1 | S. cerevisiae deletion strains, locus YHR079C, strain IRE1 (second series), stronger effect = lower value 1 | S. cerevisiae deletion strains, locus YHR094C, strain hxt1, stronger effect = lower value 1.02 | S. cerevisiae deletion strains, locus YHR129C, strain ARP1, stronger effect = lower value 1.01 | S. cerevisiae deletion strains, locus YHR142W, strain chs7, stronger effect = lower value 1.02 | S. cerevisiae deletion strains, locus YHR200W, strain rpn10, stronger effect = lower value 1.02 | S. cerevisiae deletion strains, locus YIL066C, strain RNR3, stronger effect = lower value 0.998 | S. cerevisiae deletion strains, locus YIL073C, strain SPO22, stronger effect = lower value 1.04 | S. cerevisiae deletion strains, locus YIL125W, strain kgd1, stronger effect = lower value 1.01 | S. cerevisiae deletion strains, locus YIR030C, strain dcg1, stronger effect = lower value 1.01 | S. cerevisiae deletion strains, locus YJL092W, strain hpr5, stronger effect = lower value 0.995 | S. cerevisiae deletion strains, locus YJL095W, strain BCK1 (second series), stronger effect = lower value 1 | S. cerevisiae deletion strains, locus YJL095W, strain BCK1, stronger effect = lower value 0.994 | S. cerevisiae deletion strains, locus YJL115W, strain asf1, stronger effect = lower value 0.979 | S. cerevisiae deletion strains, locus YJL129C, strain trk1, stronger effect = lower value 1 | S. cerevisiae deletion strains, locus YJL134W, strain LCB3, stronger effect = lower value 1.01 | S. cerevisiae deletion strains, locus YJL154C, strain vps35, stronger effect = lower value 0.975 | S. cerevisiae deletion strains, locus YJL164C, strain tpk1, stronger effect = lower value 1.01 | S. cerevisiae deletion strains, locus YJL166W, strain qcr8, stronger effect = lower value 0.995 | S. cerevisiae deletion strains, locus YJL168C, strain set2, stronger effect = lower value 1.02 | S. cerevisiae deletion strains, locus YJL187C, strain SWE1 (second series), stronger effect = lower value 0.989 | S. cerevisiae deletion strains, locus YJL187C, strain SWE1, stronger effect = lower value 0.992 | S. cerevisiae deletion strains, locus YJR043C, strain POL32, stronger effect = lower value 1 | S. cerevisiae deletion strains, locus YKL009W, strain mrt4, stronger effect = lower value 0.999 | S. cerevisiae deletion strains, locus YKL068W, stronger effect = lower value 1 | S. cerevisiae deletion strains, locus YKL085W, strain MDH1 (second series), stronger effect = lower value 1.01 | S. cerevisiae deletion strains, locus YKL085W, strain MDH1, stronger effect = lower value 1.01 | S. cerevisiae deletion strains, locus YKL160W, strain elf1, stronger effect = lower value 1.04 | S. cerevisiae deletion strains, locus YKL190W, strain CNB1, stronger effect = lower value 0.998 | S. cerevisiae deletion strains, locus YKR001C, strain vps1, stronger effect = lower value 1.01 | S. cerevisiae deletion strains, locus YKR026C, strain gcn3, stronger effect = lower value 0.977 | S. cerevisiae deletion strains, locus YKR091W, strain srl3, stronger effect = lower value 0.99 | S. cerevisiae deletion strains, locus YLL001W, strain dnm1, stronger effect = lower value 1.02 | S. cerevisiae deletion strains, locus YLL026W, stronger effect = lower value 1 | S. cerevisiae deletion strains, locus YLL041C, strain sdh2, stronger effect = lower value 0.997 | S. cerevisiae deletion strains, locus YLR027C, strain aat2, stronger effect = lower value 1 | S. cerevisiae deletion strains, locus YLR039C, strain RIC1, stronger effect = lower value 1.01 | S. cerevisiae deletion strains, locus YLR058C, strain SHM2, stronger effect = lower value 1.01 | S. cerevisiae deletion strains, locus YLR102C, strain apc9, stronger effect = lower value 1.01 | S. cerevisiae deletion strains, locus YLR221C, strain rsa3, stronger effect = lower value 1.01 | S. cerevisiae deletion strains, locus YLR258W, strain gsy2, stronger effect = lower value 0.985 | S. cerevisiae deletion strains, locus YLR262C, strain YPT6 (second series), stronger effect = lower value 0.99 | S. cerevisiae deletion strains, locus YLR262C, strain YPT6, stronger effect = lower value 1 | S. cerevisiae deletion strains, locus YLR268W, strain sec22, stronger effect = lower value 1 | S. cerevisiae deletion strains, locus YLR320W, strain mms22, stronger effect = lower value 0.999 | S. cerevisiae deletion strains, locus YLR330W, strain CHS5, stronger effect = lower value 1.01 | S. cerevisiae deletion strains, locus YLR342W, strain FKS1 (second series), stronger effect = lower value 1.07 | S. cerevisiae deletion strains, locus YLR342W, strain FKS1, stronger effect = lower value 0.979 | S. cerevisiae deletion strains, locus YLR357W, strain rsc2, stronger effect = lower value 0.991 | S. cerevisiae deletion strains, locus YLR370C, strain arc18, stronger effect = lower value 0.992 | S. cerevisiae deletion strains, locus YLR371W, strain rom2, stronger effect = lower value 1.01 | S. cerevisiae deletion strains, locus YLR384C, strain iki3, stronger effect = lower value 0.979 | S. cerevisiae deletion strains, locus YLR418C, strain cdc73, stronger effect = lower value 1.02 | S. cerevisiae deletion strains, locus YML016C, strain PPZ1, stronger effect = lower value 0.998 | S. cerevisiae deletion strains, locus YML032C, strain rad52, stronger effect = lower value 0.995 | S. cerevisiae deletion strains, locus YML120C, strain ndi1, stronger effect = lower value 0.985 | S. cerevisiae deletion strains, locus YML124C, strain tub3, stronger effect = lower value 1.01 | S. cerevisiae deletion strains, locus YMR058W, strain fet3, stronger effect = lower value 0.989 | S. cerevisiae deletion strains, locus YMR078C, strain ctf18, stronger effect = lower value 1.01 | S. cerevisiae deletion strains, locus YMR125W, strain sto1, stronger effect = lower value 0.959 | S. cerevisiae deletion strains, locus YMR129W, stronger effect = lower value 0.995 | S. cerevisiae deletion strains, locus YMR205C, strain PFK2, stronger effect = lower value 0.969 | S. cerevisiae deletion strains, locus YMR223W, strain ubp8, stronger effect = lower value 1.03 | S. cerevisiae deletion strains, locus YMR231W, strain pep5, stronger effect = lower value 0.976 | S. cerevisiae deletion strains, locus YMR307W, strain GAS1, stronger effect = lower value 0.996 | S. cerevisiae deletion strains, locus YNL067W, strain RPL9B, stronger effect = lower value 0.987 | S. cerevisiae deletion strains, locus YNL071W, strain lat1, stronger effect = lower value 0.984 | S. cerevisiae deletion strains, locus YNL209W, strain ssb2, stronger effect = lower value 0.979 | S. cerevisiae deletion strains, locus YNL233W, strain BNI4, stronger effect = lower value 0.984 | S. cerevisiae deletion strains, locus YNL248C, strain rpa49, stronger effect = lower value 1.01 | S. cerevisiae deletion strains, locus YNL250W, strain rad50, stronger effect = lower value 1.04 | S. cerevisiae deletion strains, locus YNL271C, strain bni1, stronger effect = lower value 1.01 | S. cerevisiae deletion strains, locus YNL298W, strain CLA4, stronger effect = lower value 1.01 | S. cerevisiae deletion strains, locus YNL307C, strain MCK1, stronger effect = lower value 1.02 | S. cerevisiae deletion strains, locus YNL322C, strain KRE1 (second series), stronger effect = lower value 0.989 | S. cerevisiae deletion strains, locus YNR049C, strain mso1, stronger effect = lower value 0.975 | S. cerevisiae deletion strains, locus YNR052C, strain pop2, stronger effect = lower value 1.01 | S. cerevisiae deletion strains, locus YOL006C, strain TOP1, stronger effect = lower value 0.961 | S. cerevisiae deletion strains, locus YOL012C, strain htz1 1.01 | S. cerevisiae deletion strains, locus YOL147C, strain pex11, stronger effect = lower value 1.01 | S. cerevisiae deletion strains, locus YOR001W, strain rrp6, stronger effect = lower value 1.01 | S. cerevisiae deletion strains, locus YOR061W, strain CKA2, stronger effect = lower value 1.01 | S. cerevisiae deletion strains, locus YOR069W, strain VPS5, stronger effect = lower value 1 | S. cerevisiae deletion strains, locus YOR070C, strain gyp1, stronger effect = lower value 0.986 | S. cerevisiae deletion strains, locus YOR080W, strain dia2, stronger effect = lower value 0.987 | S. cerevisiae deletion strains, locus YOR083W, strain WHI5, stronger effect = lower value 1.05 | S. cerevisiae deletion strains, locus YOR106W, strain vam3, stronger effect = lower value 1.01 | S. cerevisiae deletion strains, locus YOR136W, strain idh2, stronger effect = lower value 1 | S. cerevisiae deletion strains, locus YOR144C, strain elg1, stronger effect = lower value 1 | S. cerevisiae deletion strains, locus YOR184W, strain ser1, stronger effect = lower value 1.03 | S. cerevisiae deletion strains, locus YOR265W, strain rbl2, stronger effect = lower value 0.997 | S. cerevisiae deletion strains, locus YOR270C, strain vph1, stronger effect = lower value 0.973 | S. cerevisiae deletion strains, locus YOR290C, strain snf2, stronger effect = lower value 0.919 | S. cerevisiae deletion strains, locus YOR316C, strain cot1, stronger effect = lower value 1.01 | S. cerevisiae deletion strains, locus YPL051W, strain arl3, stronger effect = lower value 1.01 | S. cerevisiae deletion strains, locus YPL055C, strain LGE1, stronger effect = lower value 0.93 | S. cerevisiae deletion strains, locus YPL078C, strain atp4, stronger effect = lower value 1.01 | S. cerevisiae deletion strains, locus YPL106C, strain sse1, stronger effect = lower value 0.978 | S. cerevisiae deletion strains, locus YPL240C, strain hsp82, stronger effect = lower value 0.994 | S. cerevisiae deletion strains, locus YPR119W, strain clb2, stronger effect = lower value 1.01 | S. cerevisiae deletion strains, locus YPR141C, strain kar3, stronger effect = lower value 1 | S. cerevisiae deletion strains, locus YPR163C, strain tif3, stronger effect = lower value 1.02 | S. cerevisiae deletion strains, locus YPR167C, strain met16, stronger effect = lower value 1.01 | S. cerevisiae deletion strains, strain wtn01, stronger effect = lower value 1.01 | S. cerevisiae strains, strain wild type, stronger effect = lower value 1.01
